Out of some 100,000 compounds screened, about 4,200 (4.2%) were called active. Shown is part of a subset that was picked to be rich in actives. A number with no mark means an inactive call.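 The calls were made as follows: active = single-dose well whose peak fluorescence ratio is a statistical outlier from its plate by either plate-standardised score or position-corrected B-score; inactive = the rest.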
biological target: Voltage-dependent T-type calcium channel subunit alpha-1H (Homo sapiens) (UniProt O95180); assay: Cav3.2 calcium influx blockers – cell-based, Fluo-4 calcium fluorescence, FDSS, MLSMR library, primary screen (AID 449739); details: Cav3.2-expressing cells, at 10 µM, active compounds read low
Sequence (O95180 whole entry, looked up): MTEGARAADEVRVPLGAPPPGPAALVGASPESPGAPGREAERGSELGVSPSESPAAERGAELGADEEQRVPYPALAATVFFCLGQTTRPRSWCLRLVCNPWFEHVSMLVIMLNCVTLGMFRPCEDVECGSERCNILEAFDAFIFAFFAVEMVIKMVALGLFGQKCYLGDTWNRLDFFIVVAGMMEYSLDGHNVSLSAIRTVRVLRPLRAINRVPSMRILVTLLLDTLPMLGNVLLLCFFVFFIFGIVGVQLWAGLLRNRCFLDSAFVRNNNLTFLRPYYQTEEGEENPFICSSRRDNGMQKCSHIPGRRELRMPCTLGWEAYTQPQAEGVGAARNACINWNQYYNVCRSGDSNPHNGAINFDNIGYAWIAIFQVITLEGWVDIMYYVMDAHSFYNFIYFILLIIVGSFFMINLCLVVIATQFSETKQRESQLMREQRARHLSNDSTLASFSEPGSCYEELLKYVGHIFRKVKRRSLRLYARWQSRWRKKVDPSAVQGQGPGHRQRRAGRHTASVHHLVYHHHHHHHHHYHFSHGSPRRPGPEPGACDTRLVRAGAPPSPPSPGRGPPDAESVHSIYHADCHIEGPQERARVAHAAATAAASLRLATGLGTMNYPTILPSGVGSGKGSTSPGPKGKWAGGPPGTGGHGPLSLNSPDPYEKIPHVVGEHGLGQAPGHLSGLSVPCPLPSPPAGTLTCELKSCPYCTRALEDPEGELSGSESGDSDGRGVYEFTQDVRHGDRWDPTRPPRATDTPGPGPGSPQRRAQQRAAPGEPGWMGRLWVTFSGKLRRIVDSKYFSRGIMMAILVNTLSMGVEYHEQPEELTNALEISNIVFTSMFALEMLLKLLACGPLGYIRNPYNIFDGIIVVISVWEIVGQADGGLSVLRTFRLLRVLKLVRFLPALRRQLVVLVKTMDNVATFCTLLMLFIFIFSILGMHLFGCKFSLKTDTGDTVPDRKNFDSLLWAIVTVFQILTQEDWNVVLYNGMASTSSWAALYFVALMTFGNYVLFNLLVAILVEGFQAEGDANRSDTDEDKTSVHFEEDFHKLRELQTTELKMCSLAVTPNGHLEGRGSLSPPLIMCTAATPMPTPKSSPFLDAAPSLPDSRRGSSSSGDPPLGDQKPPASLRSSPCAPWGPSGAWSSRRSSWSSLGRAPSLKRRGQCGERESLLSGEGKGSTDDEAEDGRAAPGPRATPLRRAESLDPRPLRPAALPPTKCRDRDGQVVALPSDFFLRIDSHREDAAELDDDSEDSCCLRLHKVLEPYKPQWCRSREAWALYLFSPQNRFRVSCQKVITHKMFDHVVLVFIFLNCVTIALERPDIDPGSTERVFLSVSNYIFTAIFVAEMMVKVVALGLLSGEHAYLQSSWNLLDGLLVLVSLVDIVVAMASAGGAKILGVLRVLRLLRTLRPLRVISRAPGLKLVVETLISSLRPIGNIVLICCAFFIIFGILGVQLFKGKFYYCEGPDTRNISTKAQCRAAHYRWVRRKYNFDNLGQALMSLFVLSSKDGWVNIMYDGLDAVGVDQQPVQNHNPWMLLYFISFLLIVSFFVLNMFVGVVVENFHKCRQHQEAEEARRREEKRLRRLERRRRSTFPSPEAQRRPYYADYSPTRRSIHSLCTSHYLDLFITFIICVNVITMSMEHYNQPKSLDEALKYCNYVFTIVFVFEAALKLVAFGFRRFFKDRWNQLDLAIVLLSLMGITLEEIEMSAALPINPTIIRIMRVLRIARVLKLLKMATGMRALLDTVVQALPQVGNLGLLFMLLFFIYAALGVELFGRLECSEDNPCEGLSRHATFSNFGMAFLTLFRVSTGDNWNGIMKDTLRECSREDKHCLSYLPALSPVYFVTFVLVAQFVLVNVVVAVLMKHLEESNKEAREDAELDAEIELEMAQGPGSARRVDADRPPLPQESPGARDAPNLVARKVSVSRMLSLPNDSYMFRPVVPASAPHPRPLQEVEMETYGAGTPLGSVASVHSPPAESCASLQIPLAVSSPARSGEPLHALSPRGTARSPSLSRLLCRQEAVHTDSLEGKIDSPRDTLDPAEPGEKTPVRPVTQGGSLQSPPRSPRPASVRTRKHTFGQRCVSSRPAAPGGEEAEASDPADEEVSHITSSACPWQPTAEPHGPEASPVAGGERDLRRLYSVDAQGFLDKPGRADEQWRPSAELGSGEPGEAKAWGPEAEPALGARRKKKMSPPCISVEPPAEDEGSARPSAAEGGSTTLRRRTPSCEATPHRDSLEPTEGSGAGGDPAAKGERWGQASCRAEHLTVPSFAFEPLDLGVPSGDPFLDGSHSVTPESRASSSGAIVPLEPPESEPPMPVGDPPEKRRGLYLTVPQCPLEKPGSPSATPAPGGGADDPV

| Compound | B-score |
| --- | --- |
| FC(F)(F)c1cccc(NC(=S)Nc2cccc(Cl)c2)c1 | -7.17 (active) |
| NC(=O)CC[C@@H]1NC(=O)[C@H](CO)NC(=O)c2cc([N+](=O)[O-])cc(I)c2NCC[C@@H](C(N)=O)NC1=O | 0.984 |
| Cc1ccc(C(=O)NCC(=O)O)cc1S(=O)(=O)N1CCCCC1 | 1.06 |
| O=Cc1c(N2CCN(c3cccc(Cl)c3)CC2)nc2ccccn2c1=O | -1.81 |
| O=C(CN1CCN(c2ccc(F)cc2)CC1)Nc1cccc(C(F)(F)F)c1 | -5.59 (active) |
| C/C=C(/C)C(=O)O[C@@H]1c2cc3c(c4c2[C@@]2(CO4)C(=O)C(OC)=C(OC)C=C2C[C@@H](C)[C@H]1C)OCO3 | -0.0512 |
| CCCCOc1ccc(C(=O)NCc2ccco2)cc1 | -0.276 |
| Cc1cccc(NC(=O)CN2C(=O)CNC2=O)c1 | -0.246 |
| CCn1c(CNc2ccc(OC)cc2)nnc1SCC(=O)c1ccc(OC)cc1 | 0.231 |
| O=C(NC1CC1)C1=C[C@H](c2coc3ccccc3c2=O)C[C@H](OCCCCO)O1 | 0.0579 |
| CCOC(=O)N1CCN(C(=O)CN(C2CCCCC2)S(C)(=O)=O)CC1 | -0.0305 |
| O=C(CSc1ncnc2c1cnn2CCc1ccccc1)Nc1ccc(F)cc1 | 0.0976 |
| CS(=O)(=O)N(CC(=O)N1CCN(Cc2ccc3c(c2)OCO3)CC1)c1ccc2c(c1)OCO2 | 1.42 |
| NS(=O)(=O)c1cccnc1Nc1cccc(Cl)c1 | -0.12 |
| N#CCc1c(C#N)c(N)nc(N2CCCC2)c1C#N | 0.949 |
| CN1CCN(C(CNS(=O)(=O)c2cccs2)c2cccnc2)CC1 (centres undefined) | -0.131 |
| Cc1ccc(-c2csc(N(Cc3ccco3)C(=O)c3cccs3)n2)cc1 | -1.85 |
| O=C(NCCc1ccc2c(c1)OCCO2)c1cc2ccccc2o1 | -3.85 (active) |
| CC/C=C/C(=O)N1CC2(CC(c3cccc(NC(=O)CC)c3)=NO2)C[C@H]1C(N)=O (some centres undefined) | 0.223 |
| COc1ccc(NC(=O)CSc2nc(N)c(-c3ccccc3)c(=O)[nH]2)cc1 | 0.0212 |

| Compound | B-score |
| --- | --- |
| COc1cccc(N(CC(=O)NC2CCCC2)C(=O)Cn2nnc(-c3ccc(C)cc3)n2)c1 | -4.56 (active) |
| Cc1nn(C)cc1C(=O)NNC(=S)Nc1ccc(Cl)cc1 | -0.0884 |
| Cn1c(=O)c2c(nc(SCC(=O)Nc3ccccc3N3CCCCC3)n2C)n(C)c1=O | -0.936 |
| C=C(C)Cn1c(C)cc(C)c(S(=O)(=O)c2ccccc2C)c1=O | -4.84 (active) |
| Cc1cccc(C)c1NC(=O)CSc1nnc(-c2ccccc2)n1Cc1ccc2c(c1)OCO2 | -6.18 (active) |
| Cc1cc(C(=O)OCC(=O)NCc2ccco2)c(C)n1-c1ccccc1 | -4.45 (active) |
| CC1=CC(C)(C)N(C(=O)CSc2nccn2C)c2cc(C)ccc21 | -0.49 |
| O=C(NCc1cc(C(F)(F)F)cc(C(F)(F)F)c1)C1CC(c2cccc(F)c2)=NO1 (centres undefined) | -0.916 |
| Cn1c(=O)c2c(ncn2CC(=O)N2CCN(c3ccccc3)CC2)n(C)c1=O | 0.538 |
| NS(=O)(=O)c1ccc(Nc2nc(-c3ccccc3)cs2)cc1 | 0.0269 |
| O=C(NCCc1ccccc1)c1ccc(OCCOc2ccccc2)cc1 | -0.578 |
| CC(C)[C@@H]1NC(=O)c2cc([N+](=O)[O-])cc(I)c2NCCC[C@@H](C(=O)NC(CC(=O)O)C(N)=O)NC(=O)[C@H](CO)NC1=O (some centres undefined) | 0.105 |
| Cc1ccc(C)n1C(Cc1ccccc1)C(=O)O (centres undefined) | 1.91 |
| Cc1ccc(C)c(N2CCN(C(=O)CCCCn3c(=O)[nH]c4ccccc4c3=O)CC2)c1 | -8.03 (active) |
| COc1ccc(CCNC(=O)c2ccco2)cc1 | 0.807 |
| Cc1cccc(N2CCN(C(=O)CN(C)S(=O)(=O)c3ccc4c(c3)CCC(=O)N4)CC2)c1C | 1.04 |
| O=C(/C=C\NCC(=O)c1ccccc1)c1ccccc1 | 0.368 |
| CCCc1nc2ccccc2c(=O)n1NC(=O)c1c(O)c2ccccc2[nH]c1=O | -3.3 (active) |
| CCOC(=O)/C=C/c1ccc(C(F)(F)F)cc1S(=O)(=O)NC(C)(C)C | 0.0548 |
| COc1ccc(Cl)cc1NC(=O)CN(C)C(=O)CNC(=O)C12CC3CC(CC(C3)C1)C2 | -3.51 (active) |

| Compound | B-score |
| --- | --- |
| COC(=O)CCCC1=CC2=CC(=O)C(C)(OC(=O)c3cccs3)C(=O)C2=CN1c1cccc(C#N)c1 (centres undefined) | 0.181 |
| O=C(CN1CCN(C(=O)c2ccco2)CC1)Nc1ccc(Cl)c(C(F)(F)F)c1 | -6.28 (active) |
| O=C(NCN1CCN(CCO)CC1)c1cnccn1 | 0.423 |
| CC(=O)Nc1cccc(/C(C)=N/NC(=O)c2ccccc2Cl)c1 | 0.407 |
| CCN(CC)S(=O)(=O)c1cccc(C(=O)Nc2ccccc2)c1 | 0.194 |
| O=S(=O)(NCc1cccnc1)c1ccc(Cl)nc1 | 0.0815 |
| CCO[C@H]1OC(C(=O)NCc2ccccc2)=C[C@@H](c2coc3ccccc3c2=O)[C@@H]1CCCO | 0.119 |
| C[C@@H]1CC[C@]2(O[C@@H](CCO)C[C@H](O)[C@H]2O)O1 | 0.111 |
| CN(C)CCNC(=O)Nc1cccc(Cl)c1Cl | 0.258 |
| O=c1cc(CO)oc(C(Nc2cccc(C(F)(F)F)c2)c2ccccn2)c1O (centres undefined) | -0.112 |
| CC(C)=CCc1c(O)c(CC=C(C)C)c2occ(-c3ccc(O)cc3)c(=O)c2c1O | -0.844 |
| Cc1ccc(CNC(=O)C2CC(c3ccccc3[N+](=O)[O-])=NO2)o1 (centres undefined) | -1.03 |
| CC(C)c1ccc(N2CCN(C(=O)c3ccccc3NC(=O)/C=C(\C(=O)O)c3ccccc3)CC2)cc1 | -0.303 |
| Cc1cccc(NC(=O)C2CC(=O)OC23CCCC3)c1 (centres undefined) | 2.01 |
| CCN(CC)C(=O)CN(c1cccc(OC)c1)S(=O)(=O)c1ccc(C)cc1 | 0.247 |
| CC1=C(C)C(=O)OC(C(C)C2CCC3C4CC=C5CC(OC6OC(COC7OC(CO)C(O)C(O)C7O)C(O)C(O)C6O)CC(O)C5(C)C4CCC23C)C1 (centres undefined) | -0.348 |
| COc1cc([C@H](Cc2ccccc2)NC(C)=O)oc(=O)c1 | -0.786 |
| Cc1cc2c(c(=O)n1Cc1ccco1)C(c1ccccc1)C(C#N)=C(N)O2 (centres undefined) | 0.691 |
| COc1ccc(N2CCN(C(=O)CCc3nc(-c4ccc(C)cc4)no3)CC2)cc1 | -3.49 (active) |

Reference: PubChem BioAssay AID449739 (Vanderbilt High Throughput Screening Facility, 2010)
